Screening data from PubChem.
In the library only some 1.6% were active in any assay of this set; here they are far more common.
eIF4E 4G PPI: blocks eIF4E binding to eIF4G; P63073+Q04637; TR-FRET eIF4E-eIF4GI(517-606) binding, 2 h; inhibition, % at 21.7 µM; 220,000 tested, 0.37% active; AID 782;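 active = inhibition above about 30%, limit read from the data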;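 also: 0% = full FRET control wells and 100% = background wells lacking eIF4GI fragment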
eIF4H FP inh: inhibitors of RNA binding by human eIF4H | inhibition, % at 35 µM | 290,000 tested, 0.94% active | eIF4H fluorescence polarization binding assay | AID 2012;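 also: calls also rest on retests at 20 µM and on dose response follow-up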
PERK inh: blocks human PERK kinase; CHO PERK-DD fusion, SEAP luminescence translation reporter; inhibition, % at 5.6 µM; 220,000 tested, 0.17% active;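 active = inhibition above the mean inhibition of all tested compounds plus 3 SD, set separately per screening campaign, cut at about 2.9% in these data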;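 also: PERK kinase domain activated by AP20187 dimerizer at 100 nM; 0% = DMSO with dimerizer and 100% = rapamycin at 8.4 µM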
PABP1 MLLE inh: inhibitors of microRNA-mediated deadenylation, human PABP1 MLLE binding; GST-MLLE / FITC-PAM2 fluorescence polarization; 360,000 tested, 0.36% active; P11940; inhibition, % at 20 µM; in the data active = inhibition above about 35%, passing the limit was not always enough;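 also: plate controls were DMSO wells with GST-MLLE for no effect and wells lacking GST-MLLE protein for full effect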
PABP FP inh: blocks human PABP binding to poly(A) RNA | P11940 | fluorescence polarization | inhibition, % at 35 µM | 290,000 tested, 1% active | AID 2014;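 also: calls also rest on retests at 20 µM and on dose response follow-up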
* = called active by the depositor; ? = inconclusive; . = no result given; + = active, no number; ! = a repeat was not active. Unless noted, no rule for the calls is given here.

SMILES	eIF4E 4G PPI	eIF4H FP inh	PERK inh	PABP1 MLLE inh	PABP FP inh
COc1ccc(-n2ccnc(SCC(=O)NC3CCCCC3)c2=O)cc1	.	-9	.	24	-4
Cc1cccc(N2CCN(C(=O)NC3CCCCC3)CC2C)c1 (stereo not drawn)	.	-6	.	-18	13
Cc1cccc(-n2[nH]c(C)c(C=Nc3ccc4[nH]c(=O)[nH]c4c3)c2=O)c1	5	61*	1	17	85*
O=C1/C(=C\c2ccc(O)cc2)SC(=S)N1c1cccnc1	12	-20	1	-32	-13
CNc1ccc(Cl)cc1C(N)=O	-2	-6	0	-14	63*
Cn1cnnc1SCC(=O)Nc1ccc(S(N)(=O)=O)cc1	.	-2	.	10	-2
N#Cc1c(-c2cccc(Br)c2)cc(-c2ccco2)[nH]c1=O	7	76	0	-3	-5
N#CC1C(=O)NC(=O)CC12CCCCC2 (stereo not drawn)	.	.	.	5	.
CCn1nccc1NC(=O)c1ccc2sc([C@@H]3O[C@H](CO)[C@H](O)[C@H](O)[C@H]3O)nc2c1	.	.	.	12	.
CSc1nc(SCC(=O)O)c2sc3nc(-c4ccccc4)c4c(c3c2n1)CCC4	57*	71*	0	10	62*
CSc1ccc(C2C(C#N)=C(N)Oc3c2ccc(=O)c2c(C)oc(C)c32)cc1 (stereo not drawn)	-5	52*	1	-87	71*
CCCCOc1cc(C(=O)NCCN(CC)CC)c2ccccc2n1	74*!	-4	-1	-8	-14
CSc1nc(N2CCN(CCO)CC2)c2sc3nc(-c4ccco4)c4c(c3c2n1)CCC4	.	98*	.	.	38*
COc1ccc(-n2c(SCC3CNC(=O)O3)nnc2-c2ccc(Cl)cc2)cc1 (stereo not drawn)	2	3	0	-109	4
Cc1onc(-c2c(Cl)cccc2Cl)c1C(=O)Nn1cnnc1	2	-11	-1	-2	6
Cc1ccccc1OC1(C)CCN(Cc2ccc(-c3ccccn3)cc2)C1 (stereo not drawn)	.	.	.	-13	.
CCN(CC(O)CON=C1c2ccccc2-c2ccccc21)S(=O)(=O)c1ccc(Cl)cc1 (stereo not drawn)	4	-10	0	1	-2
c1cc(-c2cc3nc(NC4CCCCC4)ccn3n2)ccc1OCCN1CCOCC1	.	.	.	-7	.
CCOC(=O)c1c2ccc(OCC(=O)NN)cc2n2ccccc12	-2	10	0	58*	0
CCc1nn(C(CC)C(=O)NCc2cccc(OC)c2OC)c(=O)c2cc3occc3n12 (stereo not drawn)	.	-1	.	-2	7
O=C(c1cnc2sccn2c1=O)N1CCN(c2ccccc2Cl)CC1	98*	0	-1	-2	-3
c1cc(-c2ccoc2)n2ccnc2c1	.	.	.	47*	.
COc1ccc(CNC(=O)C(c2ccco2)N(C(=O)Cc2cccs2)c2cccnc2)cc1 (stereo not drawn)	4	77*	0	6	26
CN(CC(=O)NNC(=O)Cc1ccccc1F)S(=O)(=O)c1ccc(Cl)cc1	.	.	.	7	.
COC(=O)C1=C(C)NC(=O)/C1=C\N(C)C	3	79*	2	43*	+
SMILES	eIF4E 4G PPI	eIF4H FP inh	PERK inh	PABP1 MLLE inh	PABP FP inh
CCCN(CCC)c1ccc(/C=C/c2ccc3cc(OCC)ccc3n2)cc1	12	?	0	-95	41*
COc1cccc(CNC(=O)CCC2CCCN(C(=O)c3cccc4c(C)c(C)[nH]c34)C2)c1 (stereo not drawn)	3	66*	0	8	+
CC(=O)c1cccc(S(=O)(=O)NC2CCSc3ccccc32)c1 (stereo not drawn)	.	-5	.	47*	-3
COC/C=C/C1=CC2=CC(=O)C(C)(OC(=O)c3cnc4ccccc4n3)C(=O)C2=CN1c1ccc(CO)cc1 (stereo not drawn)	.	102*	.	.	78*
CCC(C)n1c(-c2ccco2)nc2nc3ccccc3nc21 (stereo not drawn)	-7	?	0	.	101*
Nc1c(N(CCC2=CCCCC2)C(=O)C2CC2)c(=O)[nH]c(=O)n1Cc1ccccc1	.	-3	.	7	-2
CC1(c2ccccc2)NC(=O)N(CC(=O)N2CCN(S(=O)(=O)c3c(F)cccc3F)CC2)C1=O (stereo not drawn)	.	.	.	10	.
Cc1cccc(OC(=O)n2c(=S)oc3cc(Cl)ccc32)c1	1	?	1	-75	86*
CCNc1ccc(C(=O)OCC(=O)NC(C)c2ccccc2)cc1[N+](=O)[O-] (stereo not drawn)	46*	-10	0	-43	-2
CCOC(=O)c1c(Nc2ccc(Cl)cc2)sc(/C=C2\C=Nc3ccccc32)c1O	-25	?	-1	-55	115*
CN(CC(=O)Nc1ccccc1Br)C(=O)c1ccccc1OCc1ccccc1Cl	.	.	.	-12	.
COc1ccccc1-c1noc(-c2ccccc2)n1	87*	-2	1	3	1
Cc1ccc(C2=NC(=O)/C(=C/c3cc(O)c(O)c(Br)c3)S2)cc1	7	56*	1	5	4.2*
COc1cc(C(=O)N/N=C/c2ccc(OC(=O)c3ccccc3)c(OC)c2)ccc1O	.	4	.	-1	-6
CCC(C)[C@H](N)c1cn([C@@H](CCCCN)C(=O)N2CCNCC2)nn1 (stereo partly drawn)	0	-5	1	5	50*
Cc1ccc(N/N=C2/CCCNC2=O)cc1	1	1	2	24	10
N#Cc1ccsc1NC(=O)c1ccc(Cl)c([N+](=O)[O-])c1	-1	-4	4.3*	7	8
CC(=O)NC(c1ccc(F)c(F)c1)c1nc(-c2cnc3ccccc3c2)cs1 (stereo not drawn)	.	.	.	-8	.
CCOc1ccc(NC(=S)Nc2cccc3cnccc23)cc1	3	16	0	36	-5
Cc1ccc2cc(/C=N/Nc3nc4ccccc4[nH]3)c(Cl)nc2c1	-6	12	3.4*	-33	10
O=C(CSC1=Nc2ccccc2C2=NC(CC(=O)NC3CCCCC3)C(=O)N12)NCc1ccco1 (stereo not drawn)	6	?	1	49*	?
O=C(Nc1cccc(C(F)(F)F)c1)C1=CC=CN2CCS(=O)(=O)N=C12	.	.	.	4	.
COc1ccc(Oc2ncnc3sccc23)cc1	2	-12	0	-9	-7
Cc1cc(Cl)ccc1NC(=S)Nc1cccnc1	-3	1	2	38*	-1
CC(/C=N/NC(=O)CSc1nnc(SCc2ccccc2)s1)=C\c1ccco1	3	69*	1	-100	2.7*
SMILES	eIF4E 4G PPI	eIF4H FP inh	PERK inh	PABP1 MLLE inh	PABP FP inh
CCCS(=O)(=O)N1CCN=C1SCc1cccnc1	15	1	1	40*	-3
COc1ccc(-n2ccnc(SCC(=O)NC3CCCC3)c2=O)cc1OC	.	.	.	51*	.
COc1ccccc1N/C=C/c1onc(C)c1[N+](=O)[O-]	-1	28	1	-146	2
CCOC(=O)NC(Nc1ccc(C)cn1)(C(F)(F)F)C(F)(F)F	-1	-14	0	1	-16
COc1ccc(C)cc1-n1nnnc1SCn1nnc2ccccc2c1=O	-10	2	0	46*	-1
CC(C)(C)N1C(=O)Cc2c1nc(N)c1c(N)nc(N3CCCCC3CO)c(C#N)c21 (stereo not drawn)	-12	?	0	-7	?
